The panel holds about 83,000 compounds, 20% with a hit somewhere; the sample as a whole holds those more often.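 The test compound was applied at a single concentration to cells in 96-well plates for 48 hours, and percent growth was recorded.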 Values without a mark were called inactive. Calls of active or inactive are those of the source. How the source made its calls: active means growth percent below 10; inactive means the rest.
Experiments:
Assay in all cases: NCI-60 one-dose screen, 48 h (100 = growth as untreated, 0 = no growth, -100 = all killed)
Conditions in all cases: 10 µM unless noted
T-47D breast = test system: T-47D breast
BT-549 breast = test system: BT-549 breast
MDA-MB-435 melanoma = test system: MDA-MB-435 melanoma
SW-620 colon = test system: SW-620 colon
MCF7 breast = test system: MCF7 breast
HCT-116 colon = test system: HCT-116 colon
HCC-2998 colon = test system: HCC-2998 colon
KM12 colon = test system: KM12 colon

Row | Structure (SMILES) | growth (T-47D breast) | growth (BT-549 breast) | growth (MDA-MB-435 melanoma) | growth (SW-620 colon) | growth (MCF7 breast) | growth (HCT-116 colon) | growth (HCC-2998 colon) | growth (KM12 colon)
1 | CCOC(=O)C1=C(CC(O)c2ccc(OC)cc2OC)NC(=O)NC1c1ccccc1 (stereo not given) | 110% | 102% | 99.4% | 115% | 120% | 89.2% | 90.6% | 115%
2 | CCOC(=O)c1nnn(-c2no[n+]([O-])c2-c2ccc(OC)cc2)c1COc1cccc2cccnc12 | 53.1% | -14.7% (active) | 9.72% (active) | 26% | 15.2% | 9.49% (active) | 55.4% | 19.7%
3 | Cc1ccc(-c2nc(SCC(=O)N3CCN(c4cc5c(cc4F)c(=O)c(C(=O)O)cn5C4CC4)CC3)nc(Cl)c2C#N)cc1 | 91.1% | 103% | 106% | 103% | 94.9% | 101% | 98.8% | 102%
4 | C#Cc1cccc(Nc2ncnc3cc(NC(=O)CCl)ccc23)c1 | -52.7% (active) | -76.7% (active) | -70.8% (active) | -61.6% (active) | -50.4% (active) | -76.3% (active) | -88.3% (active) | -74.3% (active)
5 | CCn1cc(Cc2cc(C(=O)Nc3cc4cc(OC)c(OC)cc4c(C)n3)ccc2Cl)cn1 | 19.8% | 17.3% | 2.12% (active) | 38.3% | 18.5% | 10.3% | 65.1% | 37.7%
6 | C[C@@H]1CN(c2cnc(C(=O)Nc3cc(F)cc4cccnc34)cn2)C[C@H](C)N1 | 30% | 102% | 97% | 46.2% | 9.07% (active) | 13.1% | 91.7% | 83.4%
7 | CNC(=O)Nc1ccc(-c2ccc3ncnc(Nc4cccc(Cl)c4)c3c2)cc1 | -4.13% (active) | 50.9% | 64% | 93.9% | 22.6% | 65.9% | 74% | 61.3%
8 | O=C(NCCCCO)c1cncnc1Nc1ccc2c(ccn2Cc2cccc(F)c2)c1 | 83.3% | 88.6% | 92.1% | 105% | 96.8% | – | 93.4% | 97.4%
9 | CCCCCCCCn1ccc2cc(NC(=O)CN=[N+]=[N-])ccc21 | 94% | 86.5% | 108% | 101% | 91.1% | – | 117% | 99.4%
10 | Cn1c(C#N)ccc1-c1ccc(F)c(NC(=O)c2ccc(F)cc2)c1 | 60.4% | 80% | -11.2% (active) | 44.9% | 49.4% | – | 90.5% | 60.9%
11 | COC1C(O)CC(OC2CC(OC3CC(O[C@@H]4C(=O)c5c(cc6cc(OC7CC(OC8CC(O)C(O)C(C)O8)C(O)C(C)O7)c(C)c(O)c6c5O)CC4[C@H](OC)[C@@H](O)C(C)=O)OC(C)C3O)OC(C)C2O)OC1C (stereo not given in full) | 1.23% (active) | -1.59% (active) | 5.77% (active) | 14.9% | 4.58% (active) | – | -50% (active) | 14.7%
12 | Fc1cc2[nH]ncc2c2c3c(c(-c4cn[nH]c4C(F)(F)F)nc12)CCCC3 | -16.2% (active) | -64.2% (active) | 26.2% | 4.23% (active) | 2.27% (active) | 1.05% (active) | -14.2% (active) | 9.4% (active)
13 | COc1ccc2c(O)c(/C=C3\N=Nc4ncccc43)oc2c1C[C@@H]1CCNC[C@H]1F | 29.7% | -43.2% (active) | -9.87% (active) | -6.3% (active) | -14.5% (active) | – | -21.5% (active) | -48.7% (active)
14 | CC1(C)N=C(N)N=C(N)N1c1cc(Cl)ccc1Cl | 95.2% | 85.2% | 108% | 42.2% | 65.7% | 36.8% | 94.8% | 94%
15 | CN(C)CCCNC(=O)c1cncnc1Nc1ccc2c(ccn2Cc2cccc(F)c2)c1 | 101% | 92.2% | 79.6% | 88.3% | 71.4% | – | 97.6% | 98%
16 | COc1ccc(N/N=C/c2cn(-c3ccc(C(=O)O)cc3)nc2-c2cc3ccccc3oc2=O)cc1 | 49.6% | 77.8% | 52.4% | 52.9% | 49% | 49.7% | 41.8% | 48.2%
17 | O=c1oc2c(cc1-c1ccccc1)c(=O)[nH]c1ccccc12 | 95.4% | 97.5% | 97.7% | 105% | 87.3% | – | 105% | 101%

Row | Structure (SMILES) | growth (T-47D breast) | growth (BT-549 breast) | growth (MDA-MB-435 melanoma) | growth (SW-620 colon) | growth (MCF7 breast) | growth (HCT-116 colon) | growth (HCC-2998 colon) | growth (KM12 colon)
18 | COc1ccc(/C=C(\C(=O)NCc2cccnc2)S(=O)(=O)c2ccccc2)cc1OC | 12.1% | 35.5% | -8.51% (active) | 11.9% | 12.9% | 15% | 96.6% | 52.8%
19 | O=C(/C=C/C12c3ccccc3C(c3ccccc31)C1C(=O)NC(=O)C12)c1ccc(Cl)cc1Cl (stereo not given) | 9.41% (active) | 14.6% | -0.0298% (active) | 5.09% (active) | 6.75% (active) | – | 68.2% | 17.4%
20 | COc1ccc2c(c1)oc1c(C)c3c(c(C)c12)C(=O)N(CCOS(C)(=O)=O)C3=O | 103% | 90% | 94.9% | 94.2% | 73.7% | – | 100% | 107%
21 | CCNC(=O)N1CCc2c(Br)c3c(c(OC)c2C1Cc1ccc(OC)cc1)OCO3 (stereo not given) | 20.6% | 30% | -9.57% (active) | 19% | 12.2% | – | 71.3% | 22%
22 | CNC(=O)NCC1OC(n2cnc3c(NC(=O)Nc4ccccc4)ncnc32)C2OC(=O)CC12 (stereo not given) | 91.6% | 100% | 101% | 106% | 97.9% | – | 93.1% | 106%
23 | COC(=O)c1c(C)nc(C)c2c1C(=O)C=C(NCc1ccccc1)C2=O | 82.2% | 90% | 103% | 106% | 76% | 76% | 96.2% | 83%
24 | O=C(N/N=C/c1ccc(Cl)cc1)c1ccc(NC(=O)c2ccccn2)cc1 | 52.1% | 62.7% | 63.8% | 71.5% | 52.3% | – | 72.3% | 73.2%
25 | Nc1cc(C(=O)O)cc(-n2c(O)c(C=C3N=c4ccccc4=N3)sc2=S)c1 | 95.2% | 103% | 103% | 96.8% | 94.5% | – | 99.3% | 103%
26 | ClC(Cl)c1nc(-c2ccccc2)n2nc(-c3ccccc3)cc2n1 | 28.5% | 77.2% | 12% | -35.3% (active) | 3.37% (active) | – | -82.1% (active) | -32% (active)
27 | CN1CCOCCN(C)Cc2ccc3ccc(cc3c2)CN(C)CCOCCN(C)Cc2ccc3ccc(cc3c2)C1 | 119% | 93.6% | 82.9% | 22.4% | 77.5% | 28.3% | 100% | 73.7%
28 | CN(C)c1ccc(/C=C2\C=C(c3nc4ccccc4s3)OC2=O)cc1 | 78% | 110% | 100% | 94.7% | 70.8% | – | 97.8% | 93.7%
29 | C=C1C(=O)O[C@@H]2C3C(=C(C)CC[C@@H]12)CC1O[C@]13C (stereo not given in full) | 56.8% [6.75 µM] | 76.3% [6.75 µM] | 75.5% [6.75 µM] | 71.8% [6.75 µM] | 44.2% [6.75 µM] | – | 108% [6.75 µM] | 102% [6.75 µM]
30 | CCCc1cc(=O)oc2c(C(=O)CC(C)C)c(O)c(CC=C(C)C)c(O)c12 | 13.5% | 1.17% (active) | 24.3% | 27.4% | 7.3% (active) | – | 11% | 18.9%
31 | C1CCC(N2CN3c4nonc4N4CN(C5CCCCC5)CN5c6nonc6N(C2)C3C45)CC1 (stereo not given) | 95.3% | 99.8% | 100% | 92.8% | 89.1% | – | 98.4% | 98.8%
32 | O=C(C[C@]1(O)C(=O)Nc2ccc(Br)cc21)c1ccco1 | 104% | 109% | 112% | 95.5% | 94.2% | 105% | 115% | 101%
33 | CN1C(=O)/C(=C/c2ccc(C(=O)Nc3ncc(Cc4cccc(C(F)(F)F)c4)s3)cc2)SC1=S | 30% | 47.3% | -27.2% (active) | 38.2% | 30.4% | – | 49.6% | 28%

Reference: PubChem BioAssay (NCI)
